RmlC RmlD mix: RmlC/RmlD inhibition, mixture screen; RmlC/RmlD coupled enzyme inhibition, 384-well mixture HTS; inhibition, % at 5.5 µM; hit rate 0.39% among 110,000; in the data active means inhibition above about 30%, passing the limit was not always enough; inconclusive means no clear call, values can overlap the other calls
HIV RNase H inh-1: inhibitors of HIV-1 reverse transcriptase RNase H; P04585; RT-RNase H RNA/DNA duplex cleavage, fluorescence; inhibition, % at 10 µM; hit rate 1.9% among 65,000; in the data active means inhibition above about 50%
HIV RNase H inh-2: confirmation of HIV-1 reverse transcriptase RNase H inhibitors. shares compounds with HIV RNase H inh-1. Recombinant RT RNase H, fluorescent RNA/DNA duplex cleavage. inhibition, % at 10 µM. hit rate 39% among 1,000. AID 651; in the data active means inhibition above about 48%; inconclusive means no clear call, values can overlap the other calls
* hit, by the source's call. Only a selection was taken, and hits are over-represented in it overall.

CCOC(=O)c1c(N)sc(-c2ccccc2)c1C was read as RmlC RmlD mix -9.
`COc1ccccc1N1CCN(S(=O)(=O)Cc2ccccc2Cl)CC1` gave RmlC RmlD mix -8 and HIV RNase H inh-1 -5.
Screening Cn1cccc1C(=O)C(=O)Nc1cccc(Cl)c1Cl returned RmlC RmlD mix 14.
Screening COC(=O)C1Sc2[nH]c(=O)sc2C2c3ccccc3OC(=O)C12 (centres undefined) returned RmlC RmlD mix -12 and HIV RNase H inh-1 -1.
For O=C1CCCC2=C1C(c1ccccc1O)C1=C(CCCC1=O)O2 the results were RmlC RmlD mix -7 and HIV RNase H inh-1 11.
For Cc1cccn2c(=O)c3cc(C(=O)NCc4cccnc4)c(=N)n(C)c3nc12 the results were HIV RNase H inh-1 -14.
`S=c1[nH]nc(COc2ccc(Cl)cc2)o1` gave RmlC RmlD mix 1 and HIV RNase H inh-1 7.
COc1ccc(C2c3c(oc4ccc(Cl)cc4c3=O)C(=O)N2Cc2ccco2)cc1OC (centres undefined) was read as HIV RNase H inh-1 94* and HIV RNase H inh-2 60*.
C/C=C/C=C\C(=O)Nc1cccc(C2=NOC3(C2)C[C@@H](C(N)=O)N(C(=O)c2cc([N+](=O)[O-])cc([N+](=O)[O-])c2C)C3)c1 (some centres undefined) was read as RmlC RmlD mix 10.
CC1(C)Oc2ccc(C(=O)NC3CCCC3)cc2N(CC(=O)NC2CCCCC2)C1=O was read as RmlC RmlD mix 7, HIV RNase H inh-1 73* and HIV RNase H inh-2 48.
CN(C)c1ccc(NC(=O)CSc2nc3c(c(=O)[nH]2)CCCC3)cc1 was read as RmlC RmlD mix 21 and HIV RNase H inh-1 -2.
`CCCNC(=O)c1c(NC(=O)C2COc3ccccc3O2)sc2c1CCCC2` (centres undefined) gave RmlC RmlD mix 7.
`Fc1ccccc1CSc1nc2ncccc2[nH]1` gave RmlC RmlD mix 7, HIV RNase H inh-1 88* and HIV RNase H inh-2 60*.
`Cc1ccc(-c2nc3ccccc3c(C(=O)NCc3cccs3)c2C)cc1` gave RmlC RmlD mix 18.
Cc1cc(NC(=O)CSc2nc3cc4c(cc3c(=O)n2CCc2ccccc2)OCO4)no1 was read as RmlC RmlD mix 11, HIV RNase H inh-1 78* and HIV RNase H inh-2 71*.
O=C(CCn1c(=O)[nH]c2ccsc2c1=O)Nc1ccc(F)c(F)c1 was read as RmlC RmlD mix -5.
C=CCn1c(=O)c(C(=O)Nc2nnc(C)s2)c(O)c2ccccc21 was read as HIV RNase H inh-1 83* and HIV RNase H inh-2 98*.
c1ccc(OCc2nn3c(Cn4cnc5ccccc54)nnc3s2)cc1 was read as RmlC RmlD mix 8 and HIV RNase H inh-1 38.
Screening COC(=O)CSc1ncnc2c1sc1nc(-c3ccco3)c3c(c12)CC(C)(C)OC3 returned HIV RNase H inh-1 60* and HIV RNase H inh-2 43.
Screening COc1ccc(NCc2nnc(SCC(=O)c3ccc(OC)cc3)n2C)cc1 returned RmlC RmlD mix 6 and HIV RNase H inh-1 8.
`COC(=O)/C=C/c1cc(F)ccc1S(=O)(=O)NC(C)(C)C` gave RmlC RmlD mix 3.
COc1ccc(NC(=O)c2nc[nH]c2C(=O)Nc2ccccc2C)cc1 was read as RmlC RmlD mix -1 and HIV RNase H inh-1 -76.
For NC(=O)c1c(N)sc2c1CCCCC2 the results were RmlC RmlD mix 5, HIV RNase H inh-1 73* and HIV RNase H inh-2 -1.
For CCN(C(=O)c1c(C)cc(=O)oc1C)c1ccc2c(c1)OCO2 the results were RmlC RmlD mix -8.
COc1c2c(nc3occc13)C(CC=C(C)C)(OC)C(OC(C)=O)CC2 (centres undefined) was read as RmlC RmlD mix 14.
CCO[C@@H]1OC(C(=O)O)=C[C@H](c2ccc(Br)cc2)[C@H]1CCCO was read as RmlC RmlD mix -16.
O=C(Oc1ccc(-c2cnc3ccccc3n2)cc1)c1ccco1 was read as RmlC RmlD mix -15, HIV RNase H inh-1 73* and HIV RNase H inh-2 inconclusive.
COc1nc2c(C)cccc2cc1-c1noc(-c2ccncc2)n1 was read as HIV RNase H inh-1 1.
Screening Cc1cccc(-c2nc(CN3CCCC(C(=O)NC4CCCCCC4)C3)c(C)o2)c1 (centres undefined) returned RmlC RmlD mix 3 and HIV RNase H inh-1 6.
O=C(N/N=C/c1ccc(F)c(F)c1)c1cc2c(s1)-c1ccccc1CC2 was read as RmlC RmlD mix -111.
Screening C=CCn1c(C)cc(C(=O)CSc2n[nH]c(N)n2)c1C returned RmlC RmlD mix -8.
For CCOc1cc(C2C(C#N)=C(N)SC(N)=C2C#N)ccc1OCCN1CCOCC1 the results were RmlC RmlD mix -4, HIV RNase H inh-1 87* and HIV RNase H inh-2 85*.
`c1ccc(-c2ncnc3cc4n(c23)CCC4)cc1` gave RmlC RmlD mix -6.
Nn1cnn(Cc2ccccc2)c1=S was read as RmlC RmlD mix -4, HIV RNase H inh-1 73* and HIV RNase H inh-2 inconclusive.
Screening COc1ccc(Oc2c(C)oc3c(CN4CCOCC4)c(O)ccc3c2=O)cc1 returned RmlC RmlD mix 10.
CC(C)(C)[C@]1(O)CCN2C[C@H]3c4ccccc4CCc4cccc(c43)[C@@H]2C1 was read as RmlC RmlD mix -11.
`COc1cc(-c2nnc3sc(-c4cccnc4)nn23)cc(OC)c1OC` gave HIV RNase H inh-1 76* and HIV RNase H inh-2 93*.
Cc1cc(C(=O)CSc2nnc(-c3ccc(OC(F)F)cc3)o2)c(C)n1Cc1cccs1 was read as RmlC RmlD mix 1, HIV RNase H inh-1 79* and HIV RNase H inh-2 67*.
For COc1ccc(-c2nn3c(COc4ccccc4)nnc3s2)cc1OC the results were RmlC RmlD mix -5, HIV RNase H inh-1 68* and HIV RNase H inh-2 11.
CCn1c(SCC(=O)c2ccccc2)nnc1-c1cccs1 was read as RmlC RmlD mix 13.
`Cc1cc(C)c2c(=O)n(CC(=O)N3CCC(Cc4ccccc4)CC3)sc2n1` gave HIV RNase H inh-1 79* and HIV RNase H inh-2 10.
Screening C[C@@H](O)[C@H]1C(=O)N2C(C(=O)O)=C(S[C@@H]3CN[C@H](C(=O)N(C)C)C3)[C@H](C)[C@H]12 returned RmlC RmlD mix -15.
Screening CCO[C@@H]1OC(C(=O)N2CCN(Cc3ccccc3)CC2)=C[C@H](c2csc3ccccc23)[C@H]1CCCO returned RmlC RmlD mix 3.
Screening CCOC(=O)c1nn(-c2ccc(C)c(C)c2)c(=O)c2c(N)scc12 returned RmlC RmlD mix -15.
Screening CCCCCC(=O)Nc1cccc(C2=NOC3(C2)C[C@@H](C(N)=O)N(C(=O)CC(c2ccccc2)c2ccccc2)C3)c1 (some centres undefined) returned RmlC RmlD mix 10.
Screening CCOC(=O)C1(C)/C(=N/Nc2ccccc2Cl)C(=O)C(=O)N1c1ccccc1 (centres undefined) returned RmlC RmlD mix 9.
`O=Nc1c(O)n(Cc2ccc(Cl)c(Cl)c2)c2ccccc12` gave RmlC RmlD mix -5.
Screening COC(=O)c1ccccc1NC(=O)Cn1cnc2c(cnn2-c2ccccc2)c1=O returned RmlC RmlD mix -15, HIV RNase H inh-1 74* and HIV RNase H inh-2 30.
